Data reported in PubChem BioAssay (EPA / NIEHS).
Records with an inconclusive call do not appear. Some compounds were tested as several samples or in several runs, with calls that do not always agree. Calls of active or inactive are those of the source. The calls were made as follows, unless noted: active = hit-call score of the fitted dose curve at least 0.9, where 1 is the maximum; inconclusive = response in the unintended direction; inactive = score below 0.9.

Key:
[1] = biological target: Agonist Androgen Response Element (ARE), AR (gene 367) (UniProt P10275); experiment: OT_AR_ARELUC_AG_1440: Odyssey Thera (OT) 24-hour CHO-K1 Luciferase Assay for Agonist Androgen Response Element (ARE) (AID 2283379)
Summary of the method: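 Luminescence increase above DMSO, read after a 24 h compound treatment of CHO-K1 cells expressing an androgen response element luciferase reporter, gives the single primary endpoint; concentration-response fitting used the positive direction.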

[2] = biological target: Estrogen receptor beta (Homo sapiens) (UniProt Q92731); experiment: OT_ER_ERbERb_1440: Odyssey Thera (OT) 24-hour HEK293T Protein-Complementation Assay for Estrogen Receptor-beta/-beta Homodimer (AID 2283380);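 also: fluorescence gain from ER beta LBD homodimer complementation read by laser scanning cytometry; scored as signal increase over DMSO baseline for both agonists and antagonists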
Summary of the method: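 HEK293T cells stably expressing human ER-beta LBD (aa 310-547) PCA homodimer pair, dosed 24 h; formaldehyde-fixed, Draq5-stained. Readout: increase in nuclear (agonist) or nuclear plus cytoplasmic (antagonist) fluorescence intensity versus DMSO, gain-of-signal fitting.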

[3] = biological target: Estrogen receptor (Homo sapiens) (UniProt P03372); experiment: OT_ERa_GFPERaERE_0480: Odyssey Thera (OT) 8-hour HeLa Transcription Induction Assay for Estrogen Receptor (AID 2283381; active = hit-call score of the fitted dose curve at least 0.9, where 1 is the maximum; inactive = score below 0.9)
Summary of the method: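 GFP-ERE reporter, HeLa, 8 h exposure. Readout: fluorescence microscopy, high-content image analysis. Fit direction positive vs DMSO negative control.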

[4] = biological target: Estrogen receptor (Homo sapiens) (UniProt P03372); experiment: OT_ERa_GFPERaERE_0120: Odyssey Thera (OT) 2-hour HeLa Transcription Induction Assay for Estrogen Receptor (AID 2283382)
Summary of the method: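 Fluorescence microscopy read-out: inducible fluorescent protein reporter in HeLa cells, imaged 2 h post-dose. Signal increase over DMSO negative control fitted as single primary endpoint via high content image analysis.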

[5] = biological target: Bile acid receptor (Homo sapiens) (UniProt Q96RI1); experiment: OT_FXR_FXRSRC1_0480: Odyssey Thera (OT) 8-hour HEK293T Protein-Complementation Assay for Farnesoid X receptor/SRC-1 Co-activator (AID 2283383)
Summary of the method: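 Fluorescence intensity read-out, 8 h post-dose, HEK293T protein-fragment complementation; FXR bait and SRC-1 prey each linked to reporter fragments. Activity scored as signal increase over DMSO negative control.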

[6] = biological target: Bile acid receptor (Homo sapiens) (UniProt Q96RI1); experiment: OT_FXR_FXRSRC1_1440: Odyssey Thera (OT) 24-hour HEK293T Protein-Complementation Assay for Farnesoid X receptor/SRC-1 Co-activator (AID 2283384)
Summary of the method: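 Fluorescence readout, 24 h post-dose, HEK293T; FXR and SRC-1 fused to complementary reporter fragments, association reconstitutes signal. Positive-direction fit vs DMSO baseline.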

[7] = biological target: Retinoic acid receptor RXR-alpha (Homo sapiens) (UniProt P19793); experiment: OT_NURR1_NURR1RXRa_0480: Odyssey Thera (OT) 8-hour HEK293T Protein Complementation Assay for Nurr1/retinoid X receptor (RXR) (AID 2283385)
Summary of the method: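 Read-out: fluorescence from protein-fragment complementation between Nurr1 and RXRα in human HEK293T cells, 8 h after dosing. DMSO served as negative control; increased signal counted as activity.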

[8] = biological target: Retinoic acid receptor RXR-alpha (Homo sapiens) (UniProt P19793); experiment: OT_NURR1_NURR1RXRa_1440: Odyssey Thera (OT) 24-hour HEK293T Protein Complementation Assay for Nurr1/retinoid X receptor (RXR) (AID 2283386)
Summary of the method: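 Fluorescence PCA read-out; HEK293T; 24 h post-dose; bait/prey fused to reporter fragments; gain-of-signal fit vs DMSO negative control.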

[9] = biological target: Peroxisome proliferator-activated receptor gamma (Homo sapiens) (UniProt P37231); experiment: OT_PPARg_PPARgSRC1_1440: Odyssey Thera (OT) 24-hour Protein-Complementation Assay for Peroxisome Proliferator-activated Receptor Gamma/ SRC-1 Co-activator (AID 2283388)
Summary of the method: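 HEK293T cells transiently transfected with PPARg and SRC-1 fused via (Gly4Ser)2 linker to split Venus YFP fragments (IFP1/IFP2) were dosed 24 h; fixed, Draq5-stained, imaged at 488/635 nm; nuclear/cytoplasmic fluorescence ratio scored versus DMSO baseline, gain-of-signal.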

[10] = biological target: Peroxisome proliferator-activated receptor gamma (Homo sapiens) (UniProt P37231); experiment: OT_PPARg_PPARgSRC1_0480: Odyssey Thera (OT) 8-hour Protein-Complementation Assay for Peroxisome Proliferator-activated Receptor Gamma / SRC-1 Co-activator (AID 2283387)
Summary of the method: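 HEK293T transiently transfected with PPARg and SRC-1 fused to Venus YFP fragments, compounds 8 h at 37C. Fixed, Draq5-stained cells imaged; nuclear/cytoplasmic 488 nm fluorescence ratio over at least 350 cells per image; gain fitted versus DMSO.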

Estrogen receptor beta (Homo sapiens), sequence (Q92731 whole entry, looked up, the tested form may be a part): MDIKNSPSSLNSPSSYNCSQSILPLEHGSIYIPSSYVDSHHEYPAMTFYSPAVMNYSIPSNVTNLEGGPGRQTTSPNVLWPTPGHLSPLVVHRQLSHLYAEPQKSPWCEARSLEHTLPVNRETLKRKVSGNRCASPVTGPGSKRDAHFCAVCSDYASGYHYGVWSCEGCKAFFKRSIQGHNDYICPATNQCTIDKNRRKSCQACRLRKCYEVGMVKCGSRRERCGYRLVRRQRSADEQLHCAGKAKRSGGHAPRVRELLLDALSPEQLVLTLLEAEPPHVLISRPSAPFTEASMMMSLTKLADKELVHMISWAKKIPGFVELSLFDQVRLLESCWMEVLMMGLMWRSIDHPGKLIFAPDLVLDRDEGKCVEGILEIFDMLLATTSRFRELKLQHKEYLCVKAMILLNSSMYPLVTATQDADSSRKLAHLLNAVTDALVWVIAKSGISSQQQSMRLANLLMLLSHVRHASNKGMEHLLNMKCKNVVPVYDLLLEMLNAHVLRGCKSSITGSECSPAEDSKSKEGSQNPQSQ
Peroxisome proliferator-activated receptor gamma (Homo sapiens), sequence (P37231 whole entry, looked up, the tested form may be a part): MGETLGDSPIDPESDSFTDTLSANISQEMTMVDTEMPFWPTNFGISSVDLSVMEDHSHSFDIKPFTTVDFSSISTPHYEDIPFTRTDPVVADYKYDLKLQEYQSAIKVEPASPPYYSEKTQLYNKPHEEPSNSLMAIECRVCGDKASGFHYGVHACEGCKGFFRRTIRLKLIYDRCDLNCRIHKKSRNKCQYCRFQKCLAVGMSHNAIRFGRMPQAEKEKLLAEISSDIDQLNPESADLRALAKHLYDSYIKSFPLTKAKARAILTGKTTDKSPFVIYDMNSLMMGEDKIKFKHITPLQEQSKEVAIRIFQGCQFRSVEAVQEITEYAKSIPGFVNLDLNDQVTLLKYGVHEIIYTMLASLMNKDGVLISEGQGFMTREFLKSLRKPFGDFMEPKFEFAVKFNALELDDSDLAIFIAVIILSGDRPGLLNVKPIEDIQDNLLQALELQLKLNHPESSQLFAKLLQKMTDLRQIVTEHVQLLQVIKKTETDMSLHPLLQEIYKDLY
Agonist Androgen Response Element (ARE), AR (gene 367), sequence (P10275 whole entry, looked up): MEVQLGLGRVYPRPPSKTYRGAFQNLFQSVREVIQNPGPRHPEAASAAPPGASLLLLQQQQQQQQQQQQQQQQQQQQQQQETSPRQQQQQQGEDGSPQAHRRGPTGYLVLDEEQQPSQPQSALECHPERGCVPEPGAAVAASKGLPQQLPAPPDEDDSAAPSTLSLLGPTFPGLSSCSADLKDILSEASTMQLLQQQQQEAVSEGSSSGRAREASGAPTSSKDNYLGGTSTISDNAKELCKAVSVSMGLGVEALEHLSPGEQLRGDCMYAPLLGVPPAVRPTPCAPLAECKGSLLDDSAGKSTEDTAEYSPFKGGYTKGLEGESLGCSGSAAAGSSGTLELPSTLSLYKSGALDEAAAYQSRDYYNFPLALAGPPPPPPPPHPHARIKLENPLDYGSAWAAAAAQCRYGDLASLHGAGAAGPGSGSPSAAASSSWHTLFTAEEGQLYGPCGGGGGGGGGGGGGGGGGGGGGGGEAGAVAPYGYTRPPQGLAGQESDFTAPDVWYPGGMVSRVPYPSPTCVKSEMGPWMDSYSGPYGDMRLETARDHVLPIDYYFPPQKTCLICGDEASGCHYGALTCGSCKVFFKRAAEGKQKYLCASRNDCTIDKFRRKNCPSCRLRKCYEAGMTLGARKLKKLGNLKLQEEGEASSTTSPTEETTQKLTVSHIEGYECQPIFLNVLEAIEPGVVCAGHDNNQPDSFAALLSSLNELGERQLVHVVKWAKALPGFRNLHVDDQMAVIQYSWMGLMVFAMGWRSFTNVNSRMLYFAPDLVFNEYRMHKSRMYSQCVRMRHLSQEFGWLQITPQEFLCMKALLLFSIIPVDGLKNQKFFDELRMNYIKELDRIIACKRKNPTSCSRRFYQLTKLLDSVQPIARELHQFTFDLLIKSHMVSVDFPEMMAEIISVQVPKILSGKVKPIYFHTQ
Bile acid receptor (Homo sapiens), sequence (Q96RI1 whole entry, looked up, the tested form may be a part): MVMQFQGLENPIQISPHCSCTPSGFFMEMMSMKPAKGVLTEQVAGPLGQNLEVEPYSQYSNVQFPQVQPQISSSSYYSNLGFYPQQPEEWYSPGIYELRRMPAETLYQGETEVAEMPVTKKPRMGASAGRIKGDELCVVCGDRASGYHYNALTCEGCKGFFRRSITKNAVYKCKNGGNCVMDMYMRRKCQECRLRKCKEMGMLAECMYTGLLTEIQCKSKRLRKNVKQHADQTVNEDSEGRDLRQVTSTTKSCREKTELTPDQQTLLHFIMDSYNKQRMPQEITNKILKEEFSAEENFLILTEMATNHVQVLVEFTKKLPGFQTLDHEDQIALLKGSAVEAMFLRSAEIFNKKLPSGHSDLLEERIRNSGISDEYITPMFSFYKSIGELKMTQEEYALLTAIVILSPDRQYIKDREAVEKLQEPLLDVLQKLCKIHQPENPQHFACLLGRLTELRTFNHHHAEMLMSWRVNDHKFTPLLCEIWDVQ
Estrogen receptor (Homo sapiens), sequence (P03372 whole entry, looked up): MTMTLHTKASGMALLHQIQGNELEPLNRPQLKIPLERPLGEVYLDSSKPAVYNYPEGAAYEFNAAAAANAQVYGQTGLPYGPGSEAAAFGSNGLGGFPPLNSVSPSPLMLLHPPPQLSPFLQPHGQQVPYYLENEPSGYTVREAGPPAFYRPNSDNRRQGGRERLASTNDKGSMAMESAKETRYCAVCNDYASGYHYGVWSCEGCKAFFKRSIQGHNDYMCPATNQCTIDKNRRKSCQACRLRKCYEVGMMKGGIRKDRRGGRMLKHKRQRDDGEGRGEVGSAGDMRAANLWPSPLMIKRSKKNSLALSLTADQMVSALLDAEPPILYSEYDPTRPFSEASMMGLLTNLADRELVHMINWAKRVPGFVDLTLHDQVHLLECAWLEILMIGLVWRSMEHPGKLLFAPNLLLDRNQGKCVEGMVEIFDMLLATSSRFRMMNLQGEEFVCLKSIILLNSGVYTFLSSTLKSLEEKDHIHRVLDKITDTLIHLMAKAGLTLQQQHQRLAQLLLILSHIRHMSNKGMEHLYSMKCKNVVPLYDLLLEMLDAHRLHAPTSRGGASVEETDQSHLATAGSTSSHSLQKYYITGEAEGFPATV
Retinoic acid receptor RXR-alpha (Homo sapiens), sequence (P19793 whole entry, looked up, the tested form may be a part): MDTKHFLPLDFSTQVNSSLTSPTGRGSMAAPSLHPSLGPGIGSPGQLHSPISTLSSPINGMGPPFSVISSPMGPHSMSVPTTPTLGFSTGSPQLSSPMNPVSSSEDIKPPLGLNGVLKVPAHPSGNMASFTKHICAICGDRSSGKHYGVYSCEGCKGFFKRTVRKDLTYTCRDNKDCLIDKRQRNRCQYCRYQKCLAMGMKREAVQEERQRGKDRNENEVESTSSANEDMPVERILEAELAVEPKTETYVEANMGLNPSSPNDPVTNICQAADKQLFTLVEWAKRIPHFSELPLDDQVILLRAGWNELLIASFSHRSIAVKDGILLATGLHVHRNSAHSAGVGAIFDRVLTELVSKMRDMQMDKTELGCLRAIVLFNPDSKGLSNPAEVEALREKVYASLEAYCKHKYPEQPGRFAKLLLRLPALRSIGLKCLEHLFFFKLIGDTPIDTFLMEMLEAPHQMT

## CCCCC(CC)COP(=O)(Oc1ccccc1)Oc1ccccc1 (stereo not given)
[1]
  outcome: inactive
[2]
  outcome: inactive
[3]
  outcome: inactive
[4]
  outcome: inactive
[5]
  AC50: 2.85 µM (active)
[6]
  outcome: inactive
[7]
  outcome: inactive
[8]
  AC50: 82.1 µM (active)
[9]
  outcome: inactive

## [N-]=[N+]=[N-]
[1]
  outcome: inactive
[3]
  outcome: inactive
[4]
  outcome: inactive
[9]
  outcome: inactive

## c1cc2c3c(cccc3c1)CC2
[1]
  outcome: inactive
[2]
  outcome: inactive
[3]
  outcome: inactive
[4]
  outcome: inactive
[7]
  outcome: inactive
[8]
  outcome: inactive
[9]
  outcome: inactive

## c1nc[nH]n1
[2]
  outcome: inactive
[3]
  outcome: inactive
[4]
  outcome: inactive
[5]
  outcome: inactive
[8]
  outcome: inactive
[10]
  outcome: inactive
[9]
  outcome: inactive

## CCOC(=O)c1ccccc1N
[2]
  outcome: inactive
[3]
  outcome: inactive
[4]
  outcome: inactive
[6]
  outcome: inactive
[8]
  outcome: inactive
[9]
  outcome: inactive

## CC(C)(C)OOC(C)(C)C
[2]
  outcome: inactive
[3]
  outcome: inactive
[4]
  outcome: inactive
[5]
  outcome: inactive
[8]
  outcome: inactive
[9]
  outcome: inactive

## ClC(Cl)(Cl)c1ccccc1
[2]
  outcome: inactive
[3]
  outcome: inactive
[4]
  outcome: inactive
[5]
  outcome: inactive
[6]
  outcome: inactive

## CCC(C)(C)c1ccc(O)cc1
[2]
  AC50: 4.88 µM (active)
[3]
  AC50: 1.32 µM (active)
[4]
  AC50: 0.619 µM (active)
[5]
  AC50: 60.9 µM (active)
[6]
  outcome: inactive
[7]
  outcome: inactive
[8]
  AC50: 66.4 µM (active)
[9]
  outcome: inactive

## CC(C)(C)N(NC(=O)c1ccc(Cl)cc1)C(=O)c1ccccc1
[1]
  outcome: inactive
[2]
  outcome: inactive
[3]
  outcome: inactive
[4]
  outcome: inactive
[5]
  AC50: 70.1 µM (active)
[6]
  outcome: inactive
[8]
  outcome: inactive
[9]
  outcome: inactive

## Cc1ccc(N)cc1N
[2]
  outcome: inactive
[3]
  outcome: inactive
[4]
  outcome: inactive
[5]
  outcome: inactive
[6]
  outcome: inactive
[7]
  outcome: inactive
[8]
  outcome: inactive
[9]
  outcome: inactive

## CCOc1ccc(C(C)(C)COCc2cccc(Oc3ccccc3)c2)cc1
[2]
  outcome: inactive
[3]
  outcome: inactive
[4]
  outcome: inactive
[5]
  outcome: inactive
[7]
  outcome: inactive
[8]
  outcome: inactive
[9]
  outcome: inactive

## O=C(CBr)OCc1ccccc1
[2]
  outcome: inactive
[3]
  outcome: inactive
[4]
  outcome: inactive
[5]
  outcome: inactive
[7]
  outcome: inactive
[8]
  outcome: inactive
[9]
  outcome: inactive

## CCCCN(CC)C(=O)SCCC
[1]
  outcome: inactive
[2]
  outcome: inactive
[3]
  outcome: inactive
[4]
  outcome: inactive
[5]
  outcome: inactive
[6]
  outcome: inactive
[9]
  outcome: inactive

## CCCCc1ccccc1
[2]
  outcome: inactive
[3]
  outcome: inactive
[4]
  outcome: inactive
[5]
  outcome: inactive
[7]
  outcome: inactive
[8]
  outcome: inactive
[10]
  outcome: inactive
[9]
  outcome: inactive

## ClC1=C(Cl)C2(Cl)C3C(Cl)C(Cl)CC3C1(Cl)C2(Cl)Cl (stereo not given)
[1]
  outcome: inactive
[2]
  outcome: inactive
[3]
  outcome: inactive
[4]
  outcome: inactive
[5]
  outcome: inactive
[9]
  outcome: inactive

## CCOP(=S)(OCC)SCSCC
[2]
  outcome: inactive
[3]
  outcome: inactive
[4]
  outcome: inactive
[5]
  AC50: 32.6 µM (active)
[6]
  outcome: inactive
[7]
  outcome: inactive
[9]
  outcome: inactive

## CO/N=C(/C(=O)OC)c1ccccc1COc1ccccc1C
[1]
  outcome: inactive
[3]
  AC50: 15.7 µM (active)
[4]
  AC50: 21.9 µM (active)
[5]
  AC50: 13.4 µM (active)
[6]
  AC50: 12.4 µM (active)
[7]
  outcome: inactive

## CCN(CC)c1ccccc1
[1]
  outcome: inactive
[2]
  outcome: inactive
[3]
  outcome: inactive
[4]
  outcome: inactive
[6]
  outcome: inactive
[7]
  outcome: inactive
[8]
  outcome: inactive
[10]
  outcome: inactive
[9]
  outcome: inactive

## CCCCc1ccc(O)cc1
[2]
  AC50: 19.6 µM (active)
[3]
  outcome: inactive
[4]
  outcome: inactive
[5]
  outcome: inactive
[6]
  AC50: 67.9 µM (active)
[7]
  outcome: inactive
[8]
  outcome: inactive
[10]
  outcome: inactive
[9]
  outcome: inactive

## CCNc1nc(Cl)nc(NC(C)(C)C)n1
[1]
  outcome: inactive
[2]
  outcome: inactive
[3]
  outcome: inactive
[4]
  outcome: inactive
[5]
  outcome: inactive
[6]
  outcome: inactive
[7]
  outcome: inactive
[8]
  outcome: inactive
[10]
  outcome: inactive
[9]
  outcome: inactive

## Cc1ccc([N+](=O)[O-])cc1C
[2]
  outcome: inactive
[3]
  outcome: inactive
[4]
  outcome: inactive
[5]
  outcome: inactive
[6]
  outcome: inactive
[7]
  outcome: inactive
[8]
  outcome: inactive
[9]
  outcome: inactive

## O=S1(=O)OCC2C(CO1)C1(Cl)C(Cl)=C(Cl)C2(Cl)C1(Cl)Cl (stereo not given)
[2]
  outcome: inactive
[3]
  outcome: inactive
[4]
  outcome: inactive
[5]
  AC50: 49.3 µM (active)
[6]
  AC50: 50 µM (active)
[7]
  outcome: inactive
[10]
  outcome: inactive
[9]
  outcome: inactive

## CCCN(CCC)c1c([N+](=O)[O-])cc(C(C)C)cc1[N+](=O)[O-]
[2]
  AC50: 7.26 µM (active)
[3]
  AC50: 12.2 µM (active)
[4]
  outcome: inactive
[7]
  AC50: 75.7 µM (active)
  outcome: inactive
[8]
  AC50: 80.9 µM (active)
  outcome: inactive
[9]
  outcome: inactive

## CC1(C)CN=C(NN=C(/C=C/c2ccc(C(F)(F)F)cc2)/C=C/c2ccc(C(F)(F)F)cc2)NC1
[1]
  outcome: inactive
[2]
  outcome: inactive
[3]
  outcome: inactive
[4]
  outcome: inactive
[10]
  outcome: inactive
[9]
  outcome: inactive

## O=NN1CCCC1
[2]
  AC50: 50 µM (active)
[3]
  outcome: inactive
[4]
  outcome: inactive
[5]
  outcome: inactive
[6]
  outcome: inactive
[7]
  outcome: inactive
[9]
  outcome: inactive

## O=S(=O)(c1ccc(O)cc1)c1ccc(O)cc1
[2]
  AC50: 39.5 µM (active)
[3]
  AC50: 12.6 µM (active)
[4]
  AC50: 51.9 µM (active)
[5]
  outcome: inactive
[9]
  outcome: inactive

## O=C(O)C1C(C(=O)O)C2(Cl)C(Cl)=C(Cl)C1(Cl)C2(Cl)Cl (stereo not given)
[2]
  outcome: inactive
[3]
  outcome: inactive
[4]
  outcome: inactive
[5]
  outcome: inactive
[6]
  outcome: inactive

## O=P(OCC(Br)CBr)(OCC(Br)CBr)OCC(Br)CBr (stereo not given)
[1]
  outcome: inactive
[2]
  outcome: inactive
[3]
  outcome: inactive
[4]
  outcome: inactive
[5]
  AC50: 11.4 µM (active)
[6]
  AC50: 29 µM (active)
[7]
  outcome: inactive
[8]
  AC50: 73.9 µM (active)
[9]
  outcome: inactive
